# Reference: paper PMC7862700, “An all-to-all approach to the identification of sequence-specific readers for epigenetic DNA modifications on cytosine”
# Columns and labels:
# Assay in all cases: DAPPL (digital affinity profiling via proximity ligation, sequencing); 10 mM Tris-HCl pH 7.5, 50 mM NaCl, 1 mM DTT, 4% glycerol, room temperature, 30 min; GST-TFs on glutathione beads, 16-mer random dsDNA library, 0.1% formaldehyde crosslink after washing; high values mean tight binding
# Conditions in all cases: protein: recombinant; tags: N-terminal GST; dsDNA, one strand shown
# [1] = target: T1, ERF (Homo sapiens, UniProt P50548 1-548)
# T1 sequence: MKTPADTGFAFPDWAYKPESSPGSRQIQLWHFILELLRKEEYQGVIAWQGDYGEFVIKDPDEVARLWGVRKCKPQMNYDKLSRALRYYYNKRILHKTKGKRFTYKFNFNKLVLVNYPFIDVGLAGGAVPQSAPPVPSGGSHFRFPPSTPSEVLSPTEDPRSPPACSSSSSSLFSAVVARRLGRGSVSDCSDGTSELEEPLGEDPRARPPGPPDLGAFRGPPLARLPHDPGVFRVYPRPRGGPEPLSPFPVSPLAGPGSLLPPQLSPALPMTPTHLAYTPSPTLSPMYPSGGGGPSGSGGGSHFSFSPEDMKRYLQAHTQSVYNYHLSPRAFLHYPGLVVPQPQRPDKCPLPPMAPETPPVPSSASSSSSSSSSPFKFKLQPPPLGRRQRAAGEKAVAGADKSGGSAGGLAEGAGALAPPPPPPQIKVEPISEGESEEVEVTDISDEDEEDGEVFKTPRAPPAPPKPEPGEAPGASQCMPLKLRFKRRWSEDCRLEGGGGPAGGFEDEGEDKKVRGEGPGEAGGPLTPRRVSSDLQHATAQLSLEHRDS
# How it was run: (§1)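 GST fusions of human transcription factors were expressed in yeast and captured with glutathione beads. Once given DNA barcodes and pooled alongside a tag-only sample, they were incubated for 30 min at room temperature with 200 nmole of a random double-stranded 16-mer DNA library in Tris/NaCl/DTT/glycerol buffer, then washed, crosslinked (0.1% formaldehyde), proximity-ligated, PCR-amplified and sequenced on an Illumina NextSeq500. The binding signal of each hexamer is its read frequency for a factor divided by its frequency for the tag-only sample.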
# [2] = target: T2, ETV3L (Homo sapiens, UniProt Q6ZN32 1-361)
# T2 sequence: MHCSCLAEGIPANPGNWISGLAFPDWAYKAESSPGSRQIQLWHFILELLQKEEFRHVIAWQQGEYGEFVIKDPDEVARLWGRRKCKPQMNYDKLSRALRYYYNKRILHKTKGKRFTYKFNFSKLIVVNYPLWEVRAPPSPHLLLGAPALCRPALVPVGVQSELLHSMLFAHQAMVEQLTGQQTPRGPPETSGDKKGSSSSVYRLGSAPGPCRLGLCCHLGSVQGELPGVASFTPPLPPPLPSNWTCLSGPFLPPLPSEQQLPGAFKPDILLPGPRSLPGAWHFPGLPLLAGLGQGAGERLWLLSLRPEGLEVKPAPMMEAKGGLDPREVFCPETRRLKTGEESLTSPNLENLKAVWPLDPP
# How it was run: as §1
# [3] = target: T3, ETS2 (Homo sapiens, UniProt P15036 1-469)
# T3 sequence: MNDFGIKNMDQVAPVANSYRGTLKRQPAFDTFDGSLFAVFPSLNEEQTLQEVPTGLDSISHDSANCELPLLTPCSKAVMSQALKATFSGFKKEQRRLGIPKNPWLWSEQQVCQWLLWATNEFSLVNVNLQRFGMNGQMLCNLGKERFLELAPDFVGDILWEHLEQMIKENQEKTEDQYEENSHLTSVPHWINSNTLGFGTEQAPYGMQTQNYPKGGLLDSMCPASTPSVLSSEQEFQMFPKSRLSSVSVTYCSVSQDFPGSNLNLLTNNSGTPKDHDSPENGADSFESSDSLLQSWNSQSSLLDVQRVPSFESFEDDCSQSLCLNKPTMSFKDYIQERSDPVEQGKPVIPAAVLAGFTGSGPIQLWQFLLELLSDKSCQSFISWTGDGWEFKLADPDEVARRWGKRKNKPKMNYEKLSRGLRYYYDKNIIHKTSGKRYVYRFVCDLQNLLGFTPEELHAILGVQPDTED
# How it was run: as §1
# [4] = target: T4, SPDEF (Homo sapiens, UniProt O95238 1-335)
# T4 sequence: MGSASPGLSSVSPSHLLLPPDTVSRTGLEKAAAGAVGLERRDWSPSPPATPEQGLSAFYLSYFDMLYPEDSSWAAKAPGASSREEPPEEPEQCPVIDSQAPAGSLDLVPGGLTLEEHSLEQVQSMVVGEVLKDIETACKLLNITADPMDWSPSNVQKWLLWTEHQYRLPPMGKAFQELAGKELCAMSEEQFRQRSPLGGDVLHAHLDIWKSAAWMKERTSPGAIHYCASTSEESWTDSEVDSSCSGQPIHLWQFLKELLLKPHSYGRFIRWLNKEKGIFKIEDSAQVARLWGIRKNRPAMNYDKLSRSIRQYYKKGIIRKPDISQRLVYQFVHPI
# How it was run: as §1
# [5] = target: T5, ETV7 (Homo sapiens, UniProt Q9Y603 1-341)
# T5 sequence: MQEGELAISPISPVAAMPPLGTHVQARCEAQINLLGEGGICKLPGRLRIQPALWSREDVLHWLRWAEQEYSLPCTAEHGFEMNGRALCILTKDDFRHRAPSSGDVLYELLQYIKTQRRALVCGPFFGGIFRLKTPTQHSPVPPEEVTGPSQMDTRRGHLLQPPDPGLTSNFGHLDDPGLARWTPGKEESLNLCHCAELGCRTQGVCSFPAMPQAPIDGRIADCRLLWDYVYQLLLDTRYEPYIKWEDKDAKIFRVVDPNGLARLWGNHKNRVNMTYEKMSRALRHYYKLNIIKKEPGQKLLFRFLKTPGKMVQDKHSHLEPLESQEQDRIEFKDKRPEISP
# How it was run: as §1
# [6] = target: T6, ETV3 (Homo sapiens, UniProt P41162-2 1-143)
# T6 sequence: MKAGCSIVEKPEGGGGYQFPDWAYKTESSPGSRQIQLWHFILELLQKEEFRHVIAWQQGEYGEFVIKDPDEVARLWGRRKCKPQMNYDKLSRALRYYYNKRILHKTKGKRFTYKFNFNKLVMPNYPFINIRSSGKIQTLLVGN
# How it was run: as §1
# [7] = target: ETV6 (Homo sapiens, UniProt P41212 1-452)
# ETV6, sequence (P41212 whole entry): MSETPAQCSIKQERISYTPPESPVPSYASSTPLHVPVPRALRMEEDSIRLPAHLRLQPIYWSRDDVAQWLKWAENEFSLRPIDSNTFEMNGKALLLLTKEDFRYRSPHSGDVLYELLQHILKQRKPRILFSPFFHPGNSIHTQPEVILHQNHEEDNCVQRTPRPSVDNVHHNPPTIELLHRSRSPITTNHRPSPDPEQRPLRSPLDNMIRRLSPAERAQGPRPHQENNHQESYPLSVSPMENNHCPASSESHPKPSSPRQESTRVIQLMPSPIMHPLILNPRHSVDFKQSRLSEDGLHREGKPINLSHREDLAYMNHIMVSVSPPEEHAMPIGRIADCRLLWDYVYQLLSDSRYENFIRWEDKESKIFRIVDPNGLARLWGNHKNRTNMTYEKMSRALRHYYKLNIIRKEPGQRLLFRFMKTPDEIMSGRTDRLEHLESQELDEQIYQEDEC
# How it was run: as §1
# [8] = target: T7, ELF5 (Homo sapiens, UniProt Q9UKW6-2 1-255)
# T7 sequence: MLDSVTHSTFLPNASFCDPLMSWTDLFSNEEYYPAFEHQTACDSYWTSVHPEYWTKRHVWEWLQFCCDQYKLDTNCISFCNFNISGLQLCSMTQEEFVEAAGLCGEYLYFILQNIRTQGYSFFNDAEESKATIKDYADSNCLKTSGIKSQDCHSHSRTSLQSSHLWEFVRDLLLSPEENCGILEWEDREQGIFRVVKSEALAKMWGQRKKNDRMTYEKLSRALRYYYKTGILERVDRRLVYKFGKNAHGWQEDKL
# How it was run: as §1
Sequence,binding signal [1],binding signal [2],binding signal [3],binding signal [4],binding signal [5],binding signal [6],binding signal [7],binding signal [8]
GCACGA,"1.13 fold enrichment (6-mer frequency, TF over GST control)","1 fold enrichment (6-mer frequency, TF over GST control)","1.03 fold enrichment (6-mer frequency, TF over GST control)","1 fold enrichment (6-mer frequency, TF over GST control)","1.19 fold enrichment (6-mer frequency, TF over GST control)","1.1 fold enrichment (6-mer frequency, TF over GST control)","1.06 fold enrichment (6-mer frequency, TF over GST control)",
CGCTAG,"1.08 fold enrichment (6-mer frequency, TF over GST control)","1.06 fold enrichment (6-mer frequency, TF over GST control)","1.03 fold enrichment (6-mer frequency, TF over GST control)","1.08 fold enrichment (6-mer frequency, TF over GST control)",,,"1.04 fold enrichment (6-mer frequency, TF over GST control)","1.05 fold enrichment (6-mer frequency, TF over GST control)"
CCGTAA,"1.08 fold enrichment (6-mer frequency, TF over GST control)","1.12 fold enrichment (6-mer frequency, TF over GST control)","1.16 fold enrichment (6-mer frequency, TF over GST control)","1.2 fold enrichment (6-mer frequency, TF over GST control)",,"1.12 fold enrichment (6-mer frequency, TF over GST control)","1.08 fold enrichment (6-mer frequency, TF over GST control)","1.22 fold enrichment (6-mer frequency, TF over GST control)"
AGCCCT,"1.11 fold enrichment (6-mer frequency, TF over GST control)","1.12 fold enrichment (6-mer frequency, TF over GST control)","1.16 fold enrichment (6-mer frequency, TF over GST control)","1.07 fold enrichment (6-mer frequency, TF over GST control)",,"1.15 fold enrichment (6-mer frequency, TF over GST control)","1.11 fold enrichment (6-mer frequency, TF over GST control)","1.08 fold enrichment (6-mer frequency, TF over GST control)"
TGTGCA,"1.21 fold enrichment (6-mer frequency, TF over GST control)","1.06 fold enrichment (6-mer frequency, TF over GST control)","1.16 fold enrichment (6-mer frequency, TF over GST control)","1.14 fold enrichment (6-mer frequency, TF over GST control)",,"1.08 fold enrichment (6-mer frequency, TF over GST control)","1 fold enrichment (6-mer frequency, TF over GST control)",
CATTCA,"1.11 fold enrichment (6-mer frequency, TF over GST control)","1.08 fold enrichment (6-mer frequency, TF over GST control)","1.01 fold enrichment (6-mer frequency, TF over GST control)",,"1.09 fold enrichment (6-mer frequency, TF over GST control)","1.11 fold enrichment (6-mer frequency, TF over GST control)","1.09 fold enrichment (6-mer frequency, TF over GST control)","1.02 fold enrichment (6-mer frequency, TF over GST control)"
TGACTG,"1.15 fold enrichment (6-mer frequency, TF over GST control)","1.16 fold enrichment (6-mer frequency, TF over GST control)","1.17 fold enrichment (6-mer frequency, TF over GST control)","1.05 fold enrichment (6-mer frequency, TF over GST control)",,,"1.06 fold enrichment (6-mer frequency, TF over GST control)",
AGGCTC,"1.14 fold enrichment (6-mer frequency, TF over GST control)","1.08 fold enrichment (6-mer frequency, TF over GST control)","1.02 fold enrichment (6-mer frequency, TF over GST control)",,"1.04 fold enrichment (6-mer frequency, TF over GST control)","1.01 fold enrichment (6-mer frequency, TF over GST control)","1.16 fold enrichment (6-mer frequency, TF over GST control)","1.04 fold enrichment (6-mer frequency, TF over GST control)"
CATTAT,"1.21 fold enrichment (6-mer frequency, TF over GST control)","1.24 fold enrichment (6-mer frequency, TF over GST control)","1.21 fold enrichment (6-mer frequency, TF over GST control)",,"1.31 fold enrichment (6-mer frequency, TF over GST control)","1.15 fold enrichment (6-mer frequency, TF over GST control)","1.2 fold enrichment (6-mer frequency, TF over GST control)","1.12 fold enrichment (6-mer frequency, TF over GST control)"
CCATTA,"1.07 fold enrichment (6-mer frequency, TF over GST control)","1.16 fold enrichment (6-mer frequency, TF over GST control)","1.12 fold enrichment (6-mer frequency, TF over GST control)",,"1.13 fold enrichment (6-mer frequency, TF over GST control)","1.11 fold enrichment (6-mer frequency, TF over GST control)","1.13 fold enrichment (6-mer frequency, TF over GST control)","1.08 fold enrichment (6-mer frequency, TF over GST control)"
GTCACT,"1.07 fold enrichment (6-mer frequency, TF over GST control)","1.08 fold enrichment (6-mer frequency, TF over GST control)","1.13 fold enrichment (6-mer frequency, TF over GST control)",,"1.09 fold enrichment (6-mer frequency, TF over GST control)","1.01 fold enrichment (6-mer frequency, TF over GST control)",,"1.07 fold enrichment (6-mer frequency, TF over GST control)"
ACGATC,"1.16 fold enrichment (6-mer frequency, TF over GST control)","1.02 fold enrichment (6-mer frequency, TF over GST control)","1.14 fold enrichment (6-mer frequency, TF over GST control)",,"1 fold enrichment (6-mer frequency, TF over GST control)","1.03 fold enrichment (6-mer frequency, TF over GST control)",,"1.01 fold enrichment (6-mer frequency, TF over GST control)"
ACGCAC,"1.13 fold enrichment (6-mer frequency, TF over GST control)","1.01 fold enrichment (6-mer frequency, TF over GST control)","1.09 fold enrichment (6-mer frequency, TF over GST control)",,"1.03 fold enrichment (6-mer frequency, TF over GST control)","1.13 fold enrichment (6-mer frequency, TF over GST control)","1.02 fold enrichment (6-mer frequency, TF over GST control)","1.03 fold enrichment (6-mer frequency, TF over GST control)"
AGGGCT,"1.1 fold enrichment (6-mer frequency, TF over GST control)","1.06 fold enrichment (6-mer frequency, TF over GST control)","1.02 fold enrichment (6-mer frequency, TF over GST control)",,"1.12 fold enrichment (6-mer frequency, TF over GST control)","1.06 fold enrichment (6-mer frequency, TF over GST control)","1.09 fold enrichment (6-mer frequency, TF over GST control)","1.05 fold enrichment (6-mer frequency, TF over GST control)"
